Test results from PubChem BioAssay.
For some of these results: Results with a measured potency or affinity are listed apart. The source made the active and inactive calls. Unless noted, the rule behind the calls is not given here.

Tests used:
[1] = antimalarial activity against Dd2 strain (AID 2302;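 active = growth inhibition above 50% at the single 2 µM test dose, taken to imply half-maximal potency below 2 µM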;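 note: 0% = DMSO untreated growth and 100% = chloroquine plus artemisinin killed control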); settings: P. falciparum Dd2 in RBCs, LDH growth readout, 72 h; at 2 µM; active compounds read high
[2] = human hepatoma cell viability loss – ATP luminescence, cytotoxicity control for P. falciparum antimalarial project, primary screen (AID 2303;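 active = inhibition above 50%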;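 note: 0% = DMSO wells and 100% = digitonin-killed cells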); settings: HepG2 viability, 24-48 h, at 10 µM, active compounds read high
[3] = target: L-lactate dehydrogenase (Plasmodium falciparum (isolate CDC / Honduras)) (UniProt Q27743); experiment: PfLDH activity inhibition – cell lysate, 3D7 strain, counter-screen for P. falciparum growth inhibition project (AID 2304);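 note: 0% = vehicle and 100% = reference inhibitor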; settings: P. falciparum 3D7 crude extract, LDH APAD/NBT absorbance; at 2 µM; active compounds read high
L-lactate dehydrogenase (Plasmodium falciparum (isolate CDC / Honduras)), sequence (Q27743 whole entry, looked up): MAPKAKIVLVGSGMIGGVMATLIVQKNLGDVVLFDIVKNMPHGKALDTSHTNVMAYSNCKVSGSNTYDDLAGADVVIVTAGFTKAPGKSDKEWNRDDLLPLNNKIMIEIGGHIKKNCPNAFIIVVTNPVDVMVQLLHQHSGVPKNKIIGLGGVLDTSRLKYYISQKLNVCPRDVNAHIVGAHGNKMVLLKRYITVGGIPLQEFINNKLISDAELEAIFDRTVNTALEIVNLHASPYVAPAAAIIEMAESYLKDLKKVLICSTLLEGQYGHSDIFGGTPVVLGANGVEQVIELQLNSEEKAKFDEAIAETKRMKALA

[4] = inhibition of 3D7 malaria parasite growth – strain 3D7 (AID 2306);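 note: 0% = DMSO wells and 100% = chloroquine plus artemisinin control wells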; settings: P. falciparum 3D7 erythrocytic growth, LDH absorbance, 72 h; at 2 µM; active compounds read high
[5] = target: Calcium-dependent protein kinase 1 (Plasmodium falciparum (isolate 3D7)) (UniProt P62344); experiment: PfCDPK1 kinase inhibitors, biochemical, TCAMS library (AID 1159585; cut-off not given, nearly all actives have IC50 up to about 0.98 µM;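 note: inhibitors leave more ATP so luminescence rises with inhibition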); settings: recombinant PfCDPK1, Kinase-Glo ATP depletion luminescence
Calcium-dependent protein kinase 1 (Plasmodium falciparum (isolate 3D7)), sequence (P62344 whole entry, looked up): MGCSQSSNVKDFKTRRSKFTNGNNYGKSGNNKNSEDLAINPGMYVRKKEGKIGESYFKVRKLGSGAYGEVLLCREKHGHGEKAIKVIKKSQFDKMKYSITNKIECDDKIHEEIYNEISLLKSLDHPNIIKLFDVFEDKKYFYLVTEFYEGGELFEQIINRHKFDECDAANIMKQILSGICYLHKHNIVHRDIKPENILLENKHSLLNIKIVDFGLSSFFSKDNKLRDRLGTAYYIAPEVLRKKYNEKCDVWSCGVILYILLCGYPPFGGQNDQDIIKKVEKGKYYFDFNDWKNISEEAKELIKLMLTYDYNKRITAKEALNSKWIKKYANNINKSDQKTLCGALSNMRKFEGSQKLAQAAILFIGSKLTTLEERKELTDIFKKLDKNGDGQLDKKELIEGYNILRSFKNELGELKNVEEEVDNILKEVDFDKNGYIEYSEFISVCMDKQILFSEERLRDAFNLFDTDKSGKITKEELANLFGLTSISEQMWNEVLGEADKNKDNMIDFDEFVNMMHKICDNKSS

[6] = target: Plasmodium falciparum protein kinase 6 (PK6, PF3D7_1337100) (UniProt Q8IDW1); experiment: PfPK6 kinase inhibitors, biochemical, TCAMS library (AID 1159586); settings: recombinant PfPK6, Kinase-Glo ATP depletion luminescence
Plasmodium falciparum protein kinase 6 (PK6, PF3D7_1337100), sequence (Q8IDW1 1-305): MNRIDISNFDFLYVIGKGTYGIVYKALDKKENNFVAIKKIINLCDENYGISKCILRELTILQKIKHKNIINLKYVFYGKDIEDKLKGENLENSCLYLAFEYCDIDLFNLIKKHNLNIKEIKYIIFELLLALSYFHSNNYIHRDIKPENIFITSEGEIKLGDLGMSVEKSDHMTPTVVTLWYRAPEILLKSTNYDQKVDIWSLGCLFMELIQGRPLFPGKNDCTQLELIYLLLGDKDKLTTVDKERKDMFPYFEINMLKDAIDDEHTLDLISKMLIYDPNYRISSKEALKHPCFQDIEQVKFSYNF

[7] = target: Protein kinase 7 (PK7), Plasmodium falciparum 3D7 (PF3D7_0213400) (UniProt Q7YTF7); experiment: inhibition of Plasmodium PK7 catalytic activity – biochemical, TCAMS antimalarial set, Kinase-Glo luminescence (AID 1159587); settings: recombinant PfPK7, Kinase-Glo ATP depletion luminescence
Protein kinase 7 (PK7), Plasmodium falciparum 3D7 (PF3D7_0213400), sequence (Q7YTF7 1-343): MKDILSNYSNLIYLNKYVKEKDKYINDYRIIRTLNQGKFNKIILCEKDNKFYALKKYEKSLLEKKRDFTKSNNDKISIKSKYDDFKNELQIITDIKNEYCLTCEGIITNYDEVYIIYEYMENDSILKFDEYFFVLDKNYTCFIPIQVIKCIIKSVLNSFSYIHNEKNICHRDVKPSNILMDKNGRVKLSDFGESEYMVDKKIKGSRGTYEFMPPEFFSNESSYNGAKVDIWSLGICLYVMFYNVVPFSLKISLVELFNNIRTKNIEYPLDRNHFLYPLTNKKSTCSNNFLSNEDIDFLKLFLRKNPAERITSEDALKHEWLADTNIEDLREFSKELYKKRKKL

[8] = target: Calcium-dependent protein kinase 4 (Plasmodium falciparum (isolate 3D7)) (UniProt Q8IBS5); experiment: PfCDPK4 kinase inhibitors, biochemical, TCAMS library (AID 1159588; cut-off not given, nearly all actives have IC50 up to about 0.91 µM); settings: recombinant PfCDPK4, Kinase-Glo ATP depletion luminescence
Calcium-dependent protein kinase 4 (Plasmodium falciparum (isolate 3D7)), sequence (Q8IBS5 whole entry, looked up): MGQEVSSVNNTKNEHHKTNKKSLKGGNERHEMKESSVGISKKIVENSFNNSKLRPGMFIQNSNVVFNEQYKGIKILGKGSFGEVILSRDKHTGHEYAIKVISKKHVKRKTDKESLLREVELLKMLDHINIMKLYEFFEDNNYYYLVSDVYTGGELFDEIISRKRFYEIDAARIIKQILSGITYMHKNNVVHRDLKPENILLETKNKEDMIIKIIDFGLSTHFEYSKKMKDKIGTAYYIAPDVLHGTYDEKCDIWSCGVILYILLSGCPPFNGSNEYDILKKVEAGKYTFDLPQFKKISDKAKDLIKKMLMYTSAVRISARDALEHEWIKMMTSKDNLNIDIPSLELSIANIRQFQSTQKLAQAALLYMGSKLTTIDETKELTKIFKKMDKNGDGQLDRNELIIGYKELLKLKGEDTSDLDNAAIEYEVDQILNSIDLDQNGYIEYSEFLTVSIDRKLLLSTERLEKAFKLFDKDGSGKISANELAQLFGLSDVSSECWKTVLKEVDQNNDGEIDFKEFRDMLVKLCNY

COc1ccc(CNCCc2cccs2)cc1-c1ccc(OC)c(S(=O)(=O)NCCN2CCCC2)c1
inactive: growth inhibition [1] 19% | inhibition [2] 16% | inhibition [3] 1% | outcome [5] | outcome [6] | outcome [7] | outcome [8]
active: growth inhibition [4] 96%

COCC(C)n1c(C)cc(C(=O)CSc2nnc(Nc3ccccc3)s2)c1C (stereo not drawn)
inactive: inhibition [2] -5% | inhibition [3] -6% | outcome [5] | outcome [6] | outcome [7] | outcome [8]
active: growth inhibition [1] 98% | growth inhibition [4] 97%

O=C(CCNc1ccnc(NCCc2ccccc2)n1)Nc1ccccc1
active: growth inhibition [4] 89%
inactive: growth inhibition [1] 19% | inhibition [2] 7% | inhibition [3] 2% | outcome [5] | outcome [6] | outcome [7] | outcome [8]

CCN(CCNC(=O)Nc1cc(C(F)(F)F)cc(C(F)(F)F)c1)c1cccc(C)c1
active: growth inhibition [1] 100% | growth inhibition [4] 98%
inactive: inhibition [2] -3% | inhibition [3] 4% | outcome [5] | outcome [6] | outcome [7] | outcome [8]

O=C(NC(=S)NCc1ccncc1)c1ccccc1
active: growth inhibition [4] 94%
inactive: growth inhibition [1] -3% | inhibition [2] -7% | inhibition [3] 1% | outcome [5] | outcome [6] | outcome [7] | outcome [8]

CN1CCN(c2ccnc3ccc(NC(=O)Nc4cccc5c(C#N)cccc45)cc23)CC1
active: growth inhibition [4] 91%
inactive: growth inhibition [1] 40% | inhibition [2] -6% | inhibition [3] 8% | outcome [5] | outcome [6] | outcome [7] | outcome [8]

N#Cc1ccc(CCNc2nccc(-c3cccc(CN4CCNCC4)c3)n2)cc1
inactive: growth inhibition [1] -3% | inhibition [2] 5% | inhibition [3] 3% | outcome [5] | outcome [6] | outcome [7] | outcome [8]
active: growth inhibition [4] 83%

CC[C@H](NC(=O)c1c(CN2CCC(N3CCCCC3)CC2)c(-c2ccccc2)nc2c(Cl)c(O)ccc12)c1ccccc1
active: growth inhibition [1] 66% | growth inhibition [4] 101%
inactive: inhibition [2] -1% | inhibition [3] -3% | outcome [5] | outcome [6] | outcome [7] | outcome [8]

COc1ccc(Nc2nccc(N3CCC(NC(=O)Nc4ccc5c(c4)OCO5)C3)n2)cc1 (stereo not drawn)
inactive: inhibition [2] 27% | inhibition [3] -2% | outcome [5] | outcome [6] | outcome [7] | outcome [8]
active: growth inhibition [1] 57% | growth inhibition [4] 98%

COc1cc(C2NCC3(CCOCC3)c3cc4c(cc32)OCCO4)cc(OC)c1OC (stereo not drawn)
inactive: growth inhibition [1] 2% | inhibition [2] 24% | inhibition [3] -5% | outcome [5] | outcome [6] | outcome [7] | outcome [8]
active: growth inhibition [4] 95%

COC(=O)c1ccc(C(=O)NCCCCN2CCC(c3ccc4c(c3OC)CCCC4)CC2)cc1-c1ccc(C(F)(F)F)cc1
inactive: growth inhibition [1] 19% | inhibition [2] 24% | inhibition [3] 2% | outcome [5] | outcome [6] | outcome [7] | outcome [8]
active: growth inhibition [4] 93%

CC(C)c1sc(N2CCCCC2)nc1C(=O)Nc1ccc(F)cc1C(F)(F)F
inactive: inhibition [2] -1% | inhibition [3] 0% | outcome [5] | outcome [6] | outcome [7] | outcome [8]
active: growth inhibition [1] 98% | growth inhibition [4] 100%

Nc1cc(C=Cc2ccc([N+](=O)[O-])o2)nc2ccccc12
inactive: inhibition [3] 4% | outcome [5] | outcome [6] | outcome [7] | outcome [8]
active: growth inhibition [1] 81% | inhibition [2] 100% | growth inhibition [4] 93%

O=C(NCc1ccccc1)Nc1ccc(-c2cccc(-c3nc4ccc(C(F)(F)F)cc4[nH]3)c2)cc1
active: inhibition [2] 56% | growth inhibition [4] 97%
inactive: growth inhibition [1] 23% | inhibition [3] -1% | outcome [5] | outcome [6] | outcome [7] | outcome [8]

Oc1ccc(CCCNc2nc(NCc3cccc4ccccc34)nc(N3CCNCC3)n2)cc1
inactive: growth inhibition [1] 4% | inhibition [2] 9% | inhibition [3] -1% | outcome [5] | outcome [6] | outcome [7] | outcome [8]
active: growth inhibition [4] 100%

CCCNC(=O)C1Cc2cc(OC)c(OC)cc2C2(N1)C(=O)N(Cc1cccc(OC)c1)c1ccccc12 (stereo not drawn)
inactive: inhibition [2] 11% | inhibition [3] 3% | outcome [5] | outcome [6] | outcome [7] | outcome [8]
active: growth inhibition [1] 63% | growth inhibition [4] 91%

c1ccc(-c2ccc(CNCc3ccc(-c4cccc(-c5nc6ccccc6[nH]5)c4)cc3)s2)nc1
inactive: inhibition [2] 48% | inhibition [3] -1% | outcome [5] | outcome [6] | outcome [7] | outcome [8]
active: growth inhibition [1] 80% | growth inhibition [4] 98%

N#Cc1ccc2c(c1)CCN(CCC1CCC(NC(=O)Nc3cnc4ccccc4c3)CC1)C2 (stereo not drawn)
active: growth inhibition [4] 93%
inactive: growth inhibition [1] 9% | inhibition [2] 14% | inhibition [3] 6% | outcome [5] | outcome [6] | outcome [7] | outcome [8]

COc1cc(N(C)Cc2cnc3nc(N)nc(N)c3n2)cc(OC)c1OC
inactive: growth inhibition [1] 2% | inhibition [2] 32% | inhibition [3] 1% | outcome [5] | outcome [6] | outcome [7] | outcome [8]
active: growth inhibition [4] 95%

CCN(CC)CCN(Cc1ccc(-c2ccc(C(F)(F)F)cc2)cc1)C(=O)Cn1c(CCc2ccc(F)c(C#N)c2)nc(=O)c2ccccc21
inactive: inhibition [2] 18% | inhibition [3] -2% | outcome [5] | outcome [6] | outcome [7] | outcome [8]
active: growth inhibition [1] 55% | growth inhibition [4] 98%

CCNc1cc(CCCC(=O)OCC)nc(Nc2ccc(C)cc2)n1
inactive: inhibition [2] 17% | inhibition [3] -4% | outcome [5] | outcome [6] | outcome [7] | outcome [8]
active: growth inhibition [1] 63% | growth inhibition [4] 101%

NC(N)=NN=Cc1c2ccccc2c(Cl)c2cc(Cl)ccc12
active: growth inhibition [4] 97%
inactive: growth inhibition [1] 28% | inhibition [2] 26% | inhibition [3] -3% | outcome [5] | outcome [6] | outcome [7] | outcome [8]

CN1CCN(Cc2cccc(-c3cc4nccc(Nc5ccc(Oc6ccccc6)cc5)c4cc3Cl)c2)CC1
inactive: inhibition [2] 10% | inhibition [3] -3% | outcome [5] | outcome [6] | outcome [7] | outcome [8]
active: growth inhibition [1] 96% | growth inhibition [4] 101%

CN(C)CCNC(=O)[C@H](CC1CCCCC1)NC(=O)c1ccc(O)c(-c2ccc(Cl)c(Cl)c2)c1
active: growth inhibition [1] 97% | growth inhibition [4] 98%
inactive: inhibition [2] 0% | inhibition [3] -4% | outcome [5] | outcome [6] | outcome [7] | outcome [8]

CC(C)Sc1nc2c(c(=O)n1CCc1ccccc1)C1(CCCCC1)Cc1ccccc1-2
active: growth inhibition [4] 92%
inactive: growth inhibition [1] 5% | inhibition [2] 8% | inhibition [3] 1% | outcome [5] | outcome [6] | outcome [7] | outcome [8]

Cc1ccc(NC(=O)NC2CCN(c3ccnc4ccccc34)C2)cc1 (stereo not drawn)
active: growth inhibition [4] 99%
inactive: growth inhibition [1] 48% | inhibition [2] 7% | inhibition [3] 0% | outcome [5] | outcome [6] | outcome [7] | outcome [8]

CC(Cc1ccc(NC(=O)c2ccc(CC(C)NCc3ccc(Cl)c(Cl)c3)cc2)cc1)NCCc1cccc(Cl)c1 (stereo not drawn)
inactive: growth inhibition [1] 33% | inhibition [2] 26% | inhibition [3] 4% | outcome [5] | outcome [6] | outcome [7] | outcome [8]
active: growth inhibition [4] 92%

N#Cc1ccc(NC(=Nc2ccccc2Br)N(C2CCCCC2)C2CCCCC2)c(O)c1
active: growth inhibition [1] 96% | growth inhibition [4] 99%
inactive: inhibition [2] 4% | inhibition [3] 4% | outcome [5] | outcome [6] | outcome [7] | outcome [8]

COc1cc(C(=O)N2CCOC(CCN3CCC(Cc4ccc(F)cc4)CC3)(c3ccc(Cl)c(Cl)c3)C2)cc(OC)c1OC (stereo not drawn)
active: growth inhibition [1] 58% | growth inhibition [4] 88%
inactive: inhibition [2] 44% | inhibition [3] -5% | outcome [5] | outcome [6] | outcome [7] | outcome [8]

O=c1cc(NCCC(CNCc2ccoc2)NCc2cc(Br)cc(Br)c2)[nH]c2ccccc12 (stereo not drawn)
active: growth inhibition [4] 92%
inactive: growth inhibition [1] 28% | inhibition [2] -6% | inhibition [3] -1% | outcome [5] | outcome [6] | outcome [7] | outcome [8]

O=C(Oc1ccc(Cl)cc1C(=O)Nc1ccc([N+](=O)[O-])cc1Cl)c1ccccc1
inactive: growth inhibition [1] 19% | inhibition [3] 3% | outcome [5] | outcome [6] | outcome [7] | outcome [8]
active: inhibition [2] 88% | growth inhibition [4] 97%

CCCCCCN1CCC(NCc2ccc(CN(C)C)cc2)CC1
inactive: growth inhibition [1] 26% | inhibition [2] 18% | inhibition [3] 1% | outcome [5] | outcome [6] | outcome [7] | outcome [8]
active: growth inhibition [4] 92%

Nc1ncc(-c2ccsc2)cc1-c1nc2ccccc2[nH]1
active: growth inhibition [4] 99%
inactive: growth inhibition [1] 8% | inhibition [2] 33% | inhibition [3] -2% | outcome [5] | outcome [6] | outcome [7] | outcome [8]

COCc1ccc(CN2CCC(C(=O)Nc3ccc(-c4nc5ccccc5[nH]4)cc3)CC2)o1
inactive: growth inhibition [1] 13% | inhibition [2] 13% | inhibition [3] -5% | outcome [5] | outcome [6] | outcome [7] | outcome [8]
active: growth inhibition [4] 97%

O=C(/C=C/c1ccc(-c2ccccc2)cc1)NCCCCCN1CCC(c2c[nH]c3ccccc23)CC1
active: inhibition [2] 91% | growth inhibition [4] 97%
inactive: growth inhibition [1] 23% | inhibition [3] 6% | outcome [5] | outcome [6] | outcome [7] | outcome [8]

O=C(NCCNc1ccnc(Nc2ccc(F)cc2)n1)Nc1ccccc1F
active: growth inhibition [4] 93%
inactive: growth inhibition [1] 4% | inhibition [2] 22% | inhibition [3] 5% | outcome [5] | outcome [6] | outcome [7] | outcome [8]

CC(C)(C)CCOC(=O)N1CCc2c(cc(O)c(O)c2Cl)C(c2ccc(O)cc2)C1 (stereo not drawn)
active: growth inhibition [1] 95% | growth inhibition [4] 97%
inactive: inhibition [2] 2% | inhibition [3] -2% | outcome [5] | outcome [6] | outcome [7] | outcome [8]

CCCCCCc1c(C)[nH]c2cc(OC)ccc2c1=O
inactive: inhibition [2] 10% | inhibition [3] 3% | outcome [5] | outcome [6] | outcome [7] | outcome [8]
active: growth inhibition [1] 97% | growth inhibition [4] 97%

CCCN1CCN(CC(O)CNC(=O)Nc2ccc(Br)cc2)CC1 (stereo not drawn)
active: growth inhibition [1] 100% | growth inhibition [4] 101%
inactive: inhibition [2] 10% | inhibition [3] 0% | outcome [5] | outcome [6] | outcome [7] | outcome [8]

O=C(Nc1ccc2c(c1)CN(Cc1ccc(N3CCCC3)o1)CCC2)c1ccoc1
active: growth inhibition [1] 76% | growth inhibition [4] 89%
inactive: inhibition [2] 4% | inhibition [3] -3% | outcome [5] | outcome [6] | outcome [7] | outcome [8]

CN1CCCN(Cc2cccc(-c3ccc(CNC(=O)c4cccc(Cl)c4)c(F)c3)c2)CC1
active: inhibition [2] 56% | growth inhibition [4] 96%
inactive: growth inhibition [1] 38% | inhibition [3] -2% | outcome [5] | outcome [6] | outcome [7] | outcome [8]
